Laboratory results as given in PubChem BioAssay (NCATS).
Inconclusive results are not listed. Calls of active or inactive are those of the source. Unless noted, calls follow the shape of the dose curve; as a rule, active = well fitted curve in the direction sought with a large enough effect; inconclusive = small, poorly fitted or top-dose-only effect, or another doubt; inactive = no such curve, though single readings can be large; an effect the other way counts as inactive or inconclusive.

Columns and labels:
[1] = molecular target: ATP-dependent 6-phosphofructokinase (Trypanosoma brucei brucei) (UniProt O15648); test: qHTS Assay to Find Inhibitors of T. brucei phosphofructokinase: hit validation (AID 492961);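 also: luminescence reports ADP formed as PFK phosphorylates fructose-6-phosphate with ATP; series mostly up to about 51 µM; % is scaled to controls: 0 for no effect and ±100 for the full control effect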
Sequence of ATP-dependent 6-phosphofructokinase (Trypanosoma brucei brucei) (O15648 whole entry, looked up): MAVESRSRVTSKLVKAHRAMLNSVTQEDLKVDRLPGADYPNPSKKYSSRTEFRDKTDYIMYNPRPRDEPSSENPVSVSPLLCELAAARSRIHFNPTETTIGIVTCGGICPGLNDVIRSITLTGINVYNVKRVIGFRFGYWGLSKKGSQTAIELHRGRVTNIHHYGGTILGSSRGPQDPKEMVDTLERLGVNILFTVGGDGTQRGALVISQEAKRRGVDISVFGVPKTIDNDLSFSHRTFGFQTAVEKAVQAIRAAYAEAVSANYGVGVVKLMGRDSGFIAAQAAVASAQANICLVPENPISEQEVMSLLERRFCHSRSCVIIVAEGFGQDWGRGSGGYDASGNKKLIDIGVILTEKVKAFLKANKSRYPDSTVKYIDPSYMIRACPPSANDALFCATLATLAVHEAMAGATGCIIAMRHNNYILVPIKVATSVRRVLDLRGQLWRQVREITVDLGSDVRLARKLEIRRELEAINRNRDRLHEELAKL
Procedure, shortened: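 Compounds titrated; %activity normalized to 0x and 1x enzyme controls, curve-fitted. Readout: ADP-Glo luminescence after 45 min room-temperature reaction of 1.25 nM PFK, 0.1 mM ATP, 0.5 mM F6P, pH 8.0.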

[2] = Quantitative high throughput screen for delayed death inhibitors of the malarial parasite plastid, 96 hour incubation (AID 488745); also: nearly all actives have a fitted effect of over 70% in size; also: potency is read from the fitted curve at half-maximal effect
Procedure, shortened: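 Growth of reporter-bearing P. falciparum in red cells is measured after 96 h with compound, covering two erythrocytic cycles. Luminescence from the integrated luciferase serves as the growth signal.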

[3] = Quantitative high throughput screen for delayed death inhibitors of the malarial parasite plastid, 48 hour incubation (AID 488752); also: nearly all actives have a fitted effect of over 65% in size; also: potency is read from the fitted curve at half-maximal effect
Procedure, shortened: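 One parasite generation (48 h, 37 C, 5% CO2) of luciferase-reporter P. falciparum in erythrocytes is run with test compound; decreased luminescence indicates inhibited growth.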

[4] = molecular target: M-phase phosphoprotein 8 (Homo sapiens) (UniProt Q99549); test: qHTS Validation Assay for Inhibitors for MPP8 Chromodomain Interactions with Methylated Histone Tails (AID 488949); also: nearly all actives have a fitted effect of over 55% in size; also: potency is read from the fitted curve at half-maximal effect
Procedure, shortened: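 Disruption of the preformed MPP8–trimethyl-H3K9 peptide complex (both 50 nM, 30 min, RT) is measured after 30 min compound exposure, using AlphaScreen proximity beads; aurintricarboxylic acid titration serves as plate control.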

[5] = molecular target: Chromobox protein homolog 1 (Homo sapiens) (UniProt P83916); test: qHTS Validation Assay for Inhibitors of HP1-beta Chromodomain Interactions with Methylated Histone Tails (AID 488953); also: nearly all actives have a fitted effect of over 50% in size; also: potency is read from the fitted curve at half-maximal effect
Sequence of Chromobox protein homolog 1 (Homo sapiens) (P83916 whole entry, looked up): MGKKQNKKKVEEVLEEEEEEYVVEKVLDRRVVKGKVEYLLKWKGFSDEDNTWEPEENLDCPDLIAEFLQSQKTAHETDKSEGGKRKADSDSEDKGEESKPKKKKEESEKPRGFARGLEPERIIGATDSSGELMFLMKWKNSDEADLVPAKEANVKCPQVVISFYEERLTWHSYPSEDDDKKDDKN
Procedure, shortened: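 Measured as loss of AlphaScreen luminescence from streptavidin donor and nickel acceptor beads (10 ug/mL final) bridging HP1-beta and biotin-H3(1-18)K9me3, each 50 nM. Compounds met the preassembled complex for 30 min at RT.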

[6] = Validation screen for small molecules that induce genotoxicity in human embryonic kidney (HEK293T) cells expressing luciferase-tagged ELG1 (AID 493106); also: 0% is about no effect
Procedure, shortened: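 Reporter-gene quantitative HTS in HEK293T cells carrying luciferase-tagged ELG1, whose level climbs under genotoxic stress. Compound exposure lasts 16 hr at 37 °C before luciferase detection.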

[7] = molecular target: Tumor susceptibility gene 101 protein (Homo sapiens) (UniProt Q99816); test: qHTS Validation Assay for Iinhibitors of HIV-1 Budding by Blocking the Interaction of PTAP/TSG101 (AID 485342; calls by dose curve; also: 0% is about no effect)
Sequence of Tumor susceptibility gene 101 protein (Homo sapiens) (Q99816 whole entry, looked up, the tested form may be a part): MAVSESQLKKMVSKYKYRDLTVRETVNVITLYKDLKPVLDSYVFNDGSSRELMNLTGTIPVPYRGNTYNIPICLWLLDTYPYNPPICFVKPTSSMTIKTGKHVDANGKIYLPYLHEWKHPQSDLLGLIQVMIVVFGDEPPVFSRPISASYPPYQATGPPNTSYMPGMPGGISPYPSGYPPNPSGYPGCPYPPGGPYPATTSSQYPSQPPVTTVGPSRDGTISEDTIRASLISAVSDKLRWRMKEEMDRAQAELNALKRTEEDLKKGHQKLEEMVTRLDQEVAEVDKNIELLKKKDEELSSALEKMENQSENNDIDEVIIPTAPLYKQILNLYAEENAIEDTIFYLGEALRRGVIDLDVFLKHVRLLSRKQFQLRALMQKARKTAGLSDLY
Procedure, shortened: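 Fluorescence anisotropy measured PTAP-Tsg101 interaction. Final concentrations were 10 uM protein domain and 50 nM labeled peptide, equilibrated 20 min at room temperature.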

[8] = qHTS Validation Assay to Find Inhibitors of Chronic Active B-Cell Receptor Signaling (AID 485345; active = well fitted curve in the direction sought with a large enough effect in the main read-out, with a control signal flat, not every such curve was filed as active;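 also: 0% = untreated basal cells and 100% = 10 µM MG-132 proteasome inhibitor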)
Procedure, shortened: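 TMD8 ABC-DLBCL cells stably carrying doxycycline-inducible IkappaBalpha–green luciferase fusion plus unfused red luciferase; compounds 46 uM to 3 nM, 4 h at 37C with doxycycline. Corrected green/red luminescence ratio normalized to 10 uM MG-132 and basal cell wells; curves fitted.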

[9] = molecular target: Beta-2 adrenergic receptor (Homo sapiens) (UniProt P07550); test: qHTS validation assay of beta-arrestin-biased ligands of beta2-adrenergic receptor (AID 485366); also: 0% is about no effect
Sequence of Beta-2 adrenergic receptor (Homo sapiens) (P07550 whole entry, looked up): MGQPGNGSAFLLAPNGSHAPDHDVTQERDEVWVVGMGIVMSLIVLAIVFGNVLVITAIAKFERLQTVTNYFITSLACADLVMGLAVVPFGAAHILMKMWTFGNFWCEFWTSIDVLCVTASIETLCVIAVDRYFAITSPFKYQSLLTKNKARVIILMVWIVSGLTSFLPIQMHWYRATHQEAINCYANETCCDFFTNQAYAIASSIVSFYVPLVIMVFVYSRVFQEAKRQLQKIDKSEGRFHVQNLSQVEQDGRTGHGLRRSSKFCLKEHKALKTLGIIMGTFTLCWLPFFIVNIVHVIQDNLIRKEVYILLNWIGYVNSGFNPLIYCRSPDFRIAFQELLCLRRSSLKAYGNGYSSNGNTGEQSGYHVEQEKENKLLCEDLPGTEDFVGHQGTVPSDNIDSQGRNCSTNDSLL
Procedure, shortened: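 Tango cells (recombinant beta2-AR with recombinant beta-arrestin; recruitment releases tTA driving luciferase) were treated with compounds titrated up to 46 microM for 18 hr at 37 degrees C. Luminescence gave %Activity, and concentration-response curves were curve-classified.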

[10] = molecular target: Thioredoxin reductase 1, cytoplasmic (Rattus norvegicus) (UniProt O89049); test: qHTS Assay for Substrates of Mammalian Selenoprotein Thioredoxin Reductase 1 (TrxR1) (AID 488772);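 also: NADPH fluorescence in the first read after selenite addition and not the 8 min delta; series mostly up to about 57 µM; 0% is about no effect; a drop in NADPH fluorescence below the no-compound background marks a TrxR1 substrate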
Sequence of Thioredoxin reductase 1, cytoplasmic (Rattus norvegicus) (O89049 whole entry, looked up): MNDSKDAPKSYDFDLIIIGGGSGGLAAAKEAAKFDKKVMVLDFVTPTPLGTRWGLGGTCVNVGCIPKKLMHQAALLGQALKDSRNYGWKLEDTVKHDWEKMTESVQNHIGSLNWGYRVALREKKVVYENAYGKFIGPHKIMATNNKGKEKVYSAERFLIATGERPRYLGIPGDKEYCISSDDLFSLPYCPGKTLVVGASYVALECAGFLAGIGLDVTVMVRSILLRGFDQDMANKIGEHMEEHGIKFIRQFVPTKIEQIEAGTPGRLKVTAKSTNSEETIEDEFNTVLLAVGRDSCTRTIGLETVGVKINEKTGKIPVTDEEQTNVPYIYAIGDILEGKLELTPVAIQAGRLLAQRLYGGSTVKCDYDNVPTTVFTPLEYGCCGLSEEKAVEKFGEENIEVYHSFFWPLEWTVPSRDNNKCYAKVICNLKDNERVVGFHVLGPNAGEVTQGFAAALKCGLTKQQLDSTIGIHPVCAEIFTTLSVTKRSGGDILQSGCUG
Procedure, shortened: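 Quantitative HTS in Tris-HCl buffer at pH 7.5 with EDTA and Tween-20, using rat TrxR1, 400 uM NADPH and 400 uM selenite (final). A fall in initial NADPH fluorescence relative to background marked substrate behaviour.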

[11] = molecular target: Thioredoxin reductase 1, cytoplasmic (Rattus norvegicus) (UniProt O89049); test: qHTS Assay for Inhibitors of Mammalian Selenoprotein Thioredoxin Reductase 1 (TrxR1) (AID 488773);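 also: drop in NADPH fluorescence over an 8 min run after selenite addition; series mostly up to about 57 µM; % is scaled to controls: 0 for no effect and ±100 for the full control effect; nearly all actives have a fitted effect of over 40% in size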
Procedure, shortened: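 Steps: enzyme (90 nM) plus NADPH (400 uM final), 5 min at ~22 deg C; compound added, 15 min; selenite (400 uM final) added; fluorescence followed for 8 min. Concentration-response curves derived from the normalized delta values.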

[12] = molecular target: Methanococcus maripaludis chaperonin (MmCpn) (UniProt Q6LX38); test: High-Throughput Screening for Modulators of Cytosolic Chaperonin Activity: MmCpn Primary Screen (AID 488978);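 also: 50 nM MmCpn enzyme hydrolysing 30 µM ATP at 37 °C; 0% is about no effect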
Sequence of Methanococcus maripaludis chaperonin (MmCpn) (Q6LX38 1-543): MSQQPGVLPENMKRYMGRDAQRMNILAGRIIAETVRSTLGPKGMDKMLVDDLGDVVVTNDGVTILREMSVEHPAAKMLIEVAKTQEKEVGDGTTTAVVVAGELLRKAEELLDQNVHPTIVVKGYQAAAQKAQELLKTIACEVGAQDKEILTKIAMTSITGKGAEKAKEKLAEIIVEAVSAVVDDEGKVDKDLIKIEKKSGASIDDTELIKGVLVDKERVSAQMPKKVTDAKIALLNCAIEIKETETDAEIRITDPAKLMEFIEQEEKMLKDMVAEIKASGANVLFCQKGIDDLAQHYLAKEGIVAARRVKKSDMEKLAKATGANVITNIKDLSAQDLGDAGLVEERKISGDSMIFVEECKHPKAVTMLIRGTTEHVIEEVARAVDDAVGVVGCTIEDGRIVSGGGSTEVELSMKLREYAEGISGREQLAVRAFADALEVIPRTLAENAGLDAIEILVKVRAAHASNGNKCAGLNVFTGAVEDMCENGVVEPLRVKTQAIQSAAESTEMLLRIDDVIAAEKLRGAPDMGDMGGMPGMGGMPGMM
Procedure, shortened: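 Measures ATPase turnover of the M. maripaludis chaperonin (50 nM final) against 30 uM ATP over 10 min at 37C, with compound added 5 min beforehand at room temperature. ADP is quantified by HTRF immunodetection.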

[13] = molecular target: Transient receptor potential cation channel subfamily V member 1 (Homo sapiens) (UniProt Q8NER1); test: HTS Assay for Compounds that Act as Enhancers of the Vanilloid Receptor 1 (AID 488979); also: 0% is about no effect
Sequence of Transient receptor potential cation channel subfamily V member 1 (Homo sapiens) (Q8NER1 whole entry, looked up): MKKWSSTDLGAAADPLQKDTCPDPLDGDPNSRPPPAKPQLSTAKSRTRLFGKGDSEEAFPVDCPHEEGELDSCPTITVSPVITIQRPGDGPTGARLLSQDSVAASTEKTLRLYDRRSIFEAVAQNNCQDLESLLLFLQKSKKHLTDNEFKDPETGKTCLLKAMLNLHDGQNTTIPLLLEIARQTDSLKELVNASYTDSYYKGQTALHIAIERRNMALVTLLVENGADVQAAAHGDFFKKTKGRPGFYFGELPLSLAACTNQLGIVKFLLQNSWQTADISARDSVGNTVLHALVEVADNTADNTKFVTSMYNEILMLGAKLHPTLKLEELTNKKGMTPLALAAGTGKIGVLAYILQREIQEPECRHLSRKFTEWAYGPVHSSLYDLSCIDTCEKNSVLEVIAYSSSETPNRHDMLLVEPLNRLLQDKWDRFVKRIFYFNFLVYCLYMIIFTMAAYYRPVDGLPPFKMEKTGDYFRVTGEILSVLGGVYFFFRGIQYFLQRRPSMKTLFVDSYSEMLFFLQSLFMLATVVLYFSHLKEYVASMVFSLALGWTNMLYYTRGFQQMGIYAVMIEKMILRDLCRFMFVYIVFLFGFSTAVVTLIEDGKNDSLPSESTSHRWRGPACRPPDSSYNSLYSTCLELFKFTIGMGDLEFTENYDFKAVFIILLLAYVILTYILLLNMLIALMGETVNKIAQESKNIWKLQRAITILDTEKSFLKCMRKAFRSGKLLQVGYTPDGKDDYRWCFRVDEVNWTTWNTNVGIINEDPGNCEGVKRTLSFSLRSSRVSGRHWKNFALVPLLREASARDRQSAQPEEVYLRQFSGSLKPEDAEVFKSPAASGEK
Procedure, shortened: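 TRPV1 cells loaded with Fluo-8 calcium dye; compound added and Ca2+ signal (ex 480/em 520 nm) followed 3 min, then capsaicin at EC20 added and read 2 more min to detect enhancement.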

[14] = molecular target: Thyrotropin receptor (Homo sapiens) (UniProt P16473); test: qHTS Assay for Antagonists of the Thyroid Stimulating Hormone Receptor (AID 488980); also: series mostly up to about 58 µM; 0% is about no effect
Sequence of Thyrotropin receptor (Homo sapiens) (P16473 whole entry, looked up): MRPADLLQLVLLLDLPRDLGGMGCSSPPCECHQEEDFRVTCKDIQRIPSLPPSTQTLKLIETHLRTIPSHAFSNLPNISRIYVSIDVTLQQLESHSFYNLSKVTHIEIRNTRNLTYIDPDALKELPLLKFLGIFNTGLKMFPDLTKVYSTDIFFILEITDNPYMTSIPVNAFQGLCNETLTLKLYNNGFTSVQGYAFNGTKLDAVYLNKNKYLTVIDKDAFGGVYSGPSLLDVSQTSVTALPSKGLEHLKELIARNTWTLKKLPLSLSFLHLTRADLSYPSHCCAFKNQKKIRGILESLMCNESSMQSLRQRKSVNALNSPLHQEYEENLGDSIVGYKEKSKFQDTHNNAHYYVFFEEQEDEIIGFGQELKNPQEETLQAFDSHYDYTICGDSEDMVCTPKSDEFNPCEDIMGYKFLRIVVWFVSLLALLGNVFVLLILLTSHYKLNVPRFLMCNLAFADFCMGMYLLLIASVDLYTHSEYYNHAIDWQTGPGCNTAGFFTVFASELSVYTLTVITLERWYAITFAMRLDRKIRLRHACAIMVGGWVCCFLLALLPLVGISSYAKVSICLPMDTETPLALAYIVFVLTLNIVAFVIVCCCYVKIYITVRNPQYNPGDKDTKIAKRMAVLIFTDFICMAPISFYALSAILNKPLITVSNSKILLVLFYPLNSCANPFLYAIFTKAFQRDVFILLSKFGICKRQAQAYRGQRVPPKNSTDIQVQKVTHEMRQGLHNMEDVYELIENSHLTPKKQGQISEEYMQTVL
Procedure, shortened: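 Cells expressing human TSHR (HEK293) are dispensed in HBSS/HEPES containing 70 uM RO 20-1724, compound is added, then TSH at EC80 (4 nM final). Antibody in lysis buffer follows, 30 minutes at room temperature before HTRF detection.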

[15] = molecular target: D(1A) dopamine receptor (Homo sapiens) (UniProt P21728); test: HTS Assay for Allosteric Agonists of the Human D1 Dopamine Receptor: Primary Screen for Agonists (AID 488981); also: 0% is about no effect
Sequence of D(1A) dopamine receptor (Homo sapiens) (P21728 whole entry, looked up): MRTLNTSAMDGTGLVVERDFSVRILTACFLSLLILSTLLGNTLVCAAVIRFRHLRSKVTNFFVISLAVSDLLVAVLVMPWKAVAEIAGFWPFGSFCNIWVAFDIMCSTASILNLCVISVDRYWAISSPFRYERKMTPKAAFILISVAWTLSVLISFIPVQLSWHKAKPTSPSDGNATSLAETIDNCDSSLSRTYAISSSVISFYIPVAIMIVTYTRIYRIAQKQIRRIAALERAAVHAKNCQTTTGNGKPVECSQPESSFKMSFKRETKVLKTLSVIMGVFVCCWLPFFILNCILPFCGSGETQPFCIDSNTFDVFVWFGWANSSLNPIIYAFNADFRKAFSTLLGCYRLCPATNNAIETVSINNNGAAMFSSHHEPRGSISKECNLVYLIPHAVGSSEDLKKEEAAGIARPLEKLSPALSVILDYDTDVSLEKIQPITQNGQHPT
Procedure, shortened: (§1)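 Tetracycline-induced HEK293 Trex D1 cells with forced coupling to calcium, loaded with no-wash calcium dye; kinetic fluorescence read 180 s after compound addition for agonism, then a further 180 s after an EC20 dopamine challenge for potentiation.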

[16] = molecular target: D(1A) dopamine receptor (Homo sapiens) (UniProt P21728); test: HTS Assay for Allosteric Agonists of the Human D1 Dopamine Receptor: Primary Screen for Potentiators (AID 488982); also: 0% is about no effect
Procedure, shortened: as §1

[17] = molecular target: ATPase family AAA domain-containing protein 5 (Homo sapiens) (UniProt Q96QE3); test: Validation screen for small molecules that inhibit ELG1-dependent DNA repair in human embryonic kidney (HEK293T) cells expressing luciferase-tagged ELG1 (AID 493107);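 also: cells co-treated with the DNA-damaging agent 5-fluorouridine alongside compound; series mostly up to about 46 µM; % is scaled to controls: 0 for no effect and ±100 for the full control effect; inhibitors lower the ELG1-luciferase luminescence signal; nearly all actives have a fitted effect of over 70% in size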
Procedure, shortened: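 Quantitative HTS in HEK293T cells carrying luciferase-tagged ELG1, stimulated with 5-fluorouridine alongside compound for 16 hr. Loss of luciferase signal marks inhibition of ELG1 response.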

[18] = molecular target: Thyrotropin-releasing hormone receptor (Homo sapiens) (UniProt P34981); test: qHTS for Small Molecule Agonists and Allosteric Enhancers of Human TRH Receptor: Validation Screen for Agonists (AID 493127;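 active = calcium activation more than 3 SD above the typical response in the agonist read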;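 also: intracellular calcium rise by fluo-8 fluorescence before TRH EC20 addition; 0% is about no effect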); details: TRH receptor agonist cell assay; at 2 µM; active compounds read high
Sequence of Thyrotropin-releasing hormone receptor (Homo sapiens) (P34981 whole entry, looked up): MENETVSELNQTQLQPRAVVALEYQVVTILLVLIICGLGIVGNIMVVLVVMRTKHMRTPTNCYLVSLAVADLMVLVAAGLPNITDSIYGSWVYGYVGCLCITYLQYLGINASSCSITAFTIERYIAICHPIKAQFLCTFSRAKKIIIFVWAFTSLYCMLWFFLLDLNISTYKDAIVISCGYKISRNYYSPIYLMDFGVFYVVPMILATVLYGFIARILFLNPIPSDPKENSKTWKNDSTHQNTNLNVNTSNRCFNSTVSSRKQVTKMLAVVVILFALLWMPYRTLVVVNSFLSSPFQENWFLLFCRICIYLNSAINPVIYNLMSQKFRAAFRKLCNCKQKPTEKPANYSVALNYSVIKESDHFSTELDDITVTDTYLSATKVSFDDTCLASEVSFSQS
Procedure, shortened: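 Gq-coupled calcium mobilization in TRHR cells after compound addition, monitored kinetically with fluo-8 dye on an FDSS reader.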

[19] = molecular target: ATP-dependent 6-phosphofructokinase (Trypanosoma brucei brucei) (UniProt O15648); test: qHTS Validation Assay to Find Inhibitors of T. brucei phosphofructokinase (AID 485368); details: outcome: dose series up to 57.5 µM
Procedure, shortened: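 Compounds (up to 57 uM, titration series) were pinned into substrate buffer, then 1.25 nM PFK added; after 45 min at room temperature, ADP product was quantified by ADP-Glo luminescence and concentration-response curves fitted.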

Cc1nnc2n1-c1ccc(Cl)cc1C(c1ccccc1)=NC2
inactive: outcome [1]

CC(=O)N1CCN(c2ccc(OC[C@H]3CO[C@](Cn4ccnc4)(c4ccc(Cl)cc4Cl)O3)cc2)CC1
active: Potency [2] 11.7 µM | Potency [3] 8.28 µM | Potency [4] 39.8 µM | Potency [5] 39.8 µM
inactive: outcome [6]

COP(=S)(OC)Oc1ccc(SC)c(C)c1
inactive: outcome [1]

O=C1c2ccccc2C(=O)C1C(=O)C(c1ccccc1)c1ccccc1
inactive: outcome [1]

C=C(C)[C@H]1CN[C@H](C(=O)O)[C@H]1CC(=O)O
inactive: outcome [7] | outcome [8] | outcome [9] | Potency [2] | Potency [3] | outcome [10] | outcome [11] | Potency [4] | Potency [5] | outcome [12] | outcome [13] | outcome [14] | Potency [15] | outcome [16] | outcome [1] | outcome [6] | outcome [17] | activation [18] 1.12%

CN=C(NC#N)NCCSCc1nc[nH]c1C
inactive: Potency [4]

CC(C)C[C@H]1C(=O)N2CCC[C@H]2[C@]2(O)O[C@](NC(=O)[C@@H]3C=C4c5cccc6[nH]c(Br)c(c56)C[C@H]4N(C)C3)(C(C)C)C(=O)N12
inactive: outcome [16] | outcome [6]

O=C1c2ccccc2C(=O)c2ccccc21
inactive: outcome [1]

c1ccc2c(c1)sc1ccccc12
inactive: outcome [1]

O=C(Nc1ccc(Br)cc1)c1cc(Br)cc(Br)c1O
inactive: outcome [1]

Cc1nnc(SCC2=C(C(=O)O)N3C(=O)[C@@H](NC(=O)Cn4cnnn4)[C@H]3SC2)s1
inactive: Potency [4]

NCCc1ccc(O)cc1
inactive: outcome [7] | outcome [8] | outcome [9] | outcome [19] | Potency [2] | Potency [3] | outcome [10] | outcome [11] | Potency [4] | Potency [5] | outcome [12] | outcome [13] | outcome [14] | Potency [15] | outcome [16] | outcome [6] | outcome [17] | activation [18] 1.31%

O=C(O)CCCc1ccc(N(CCCl)CCCl)cc1
inactive: outcome [7] | outcome [9] | Potency [2] | Potency [3] | outcome [10] | Potency [4] | Potency [5] | outcome [12] | outcome [13] | outcome [14] | Potency [15] | outcome [16] | outcome [6] | outcome [17] | activation [18] -4.56%

CN(C)C(=O)Oc1ccc[n+](C)c1
active: Potency [5] 0.0067 µM
inactive: Potency [4]

COc1ccc2c(c1OC)C(=O)O[C@H]2[C@@H]1c2cc3c(cc2CCN1C)OCO3
inactive: outcome [7] | outcome [9] | outcome [19] | Potency [3] | outcome [10] | outcome [11] | Potency [4] | Potency [5] | outcome [12] | outcome [14] | Potency [15] | outcome [16] | outcome [6] | outcome [17]

C[C@]12CCC(=O)C=C1CC[C@@H]1[C@@H]2CC[C@]2(C)C(=O)CC[C@@H]12
inactive: Potency [3] | Potency [4] | outcome [13] | outcome [14] | outcome [1] | activation [18] 2.12%

CN1C(=O)NC(=O)C(C)(C2=CCCCC2)C1=O (centres undefined)
inactive: outcome [1]

CC(NC(C)(C)C)C(=O)c1cccc(Cl)c1 (centres undefined)
inactive: outcome [7] | outcome [8] | outcome [9] | Potency [2] | Potency [3] | outcome [10] | outcome [11] | Potency [4] | Potency [5] | outcome [12] | outcome [13] | Potency [15] | outcome [6] | outcome [17] | activation [18] -0.188%

CC(C)(C)NCC(O)c1ccccc1Cl (centres undefined)
inactive: outcome [7] | outcome [8] | outcome [9] | Potency [2] | Potency [3] | outcome [10] | outcome [11] | Potency [4] | Potency [5] | outcome [12] | outcome [13] | outcome [14] | Potency [15] | outcome [16] | outcome [1] | outcome [6] | outcome [17] | activation [18] 0.312%

O=c1[nH]oc2c1CCNC2
inactive: outcome [7] | outcome [8] | outcome [9] | outcome [19] | Potency [2] | Potency [3] | outcome [10] | outcome [11] | Potency [4] | Potency [5] | outcome [12] | outcome [13] | outcome [14] | Potency [15] | outcome [16] | outcome [6] | outcome [17]
